Inconclusive results are not listed. Calls of active or inactive are those of the source. How the source made its calls, unless noted: active means hit-call score of the fitted dose curve at least 0.9, where 1 is the maximum; inconclusive means response in the unintended direction; inactive means score below 0.9.
tested on: not listed separately; test: IUF_NPC4_neurite_area_120hr: Leibniz Research Institute for Environmental Medicine (IUF) 120-hour Neuronal Morphology Assay for Neurite Area (NPC4) (AID 2284305)
Procedure, shortened: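 Human fetal neural progenitor spheres (0.3 mm) plated on poly-D-lysine/laminin in N2 differentiation medium, exposed 120 h (7 concentrations, DMSO ≤0.1%, half-medium refresh day 3). Fixed, TUBB3 immunostained; mean neurite area per neuron by Omnisphero skeletonization.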

| Compound | outcome | AC50 |
| --- | --- | --- |
| O=S1(=O)OCC2C(CO1)C1(Cl)C(Cl)=C(Cl)C2(Cl)C1(Cl)Cl (configuration not stated) | inactive |  |
| CC(C)(C)c1ccccc1OP(=O)(Oc1ccccc1)Oc1ccccc1 | inactive |  |
| O=P(Oc1ccccc1)(Oc1ccccc1)Oc1ccccc1 | inactive |  |
| O=C(O)C(F)(OC(F)(F)C(F)(F)C(F)(F)F)C(F)(F)F (configuration not stated) |  | 0.338 µM (active) |
| CCCCC(CC)COP(=O)(Oc1ccccc1)Oc1ccccc1 (configuration not stated) | inactive |  |
| CCOP(=S)(OCC)SCSCC | inactive |  |
| CCCCOCCOP(=O)(OCCOCCCC)OCCOCCCC | inactive |  |
| CCOc1ccc(C(C)(C)COCc2cccc(Oc3ccccc3)c2)cc1 | inactive |  |
| CO/N=C(/C(=O)OC)c1ccccc1COc1ccccc1C | inactive |  |

tested on: not listed separately; test: IUF_NPC2-5_cytotoxicity_72hr: Cytotoxicity Assessment at 72 hours in the Leibniz Research Institute for Environmental Medicine (IUF) Neural Progenitor Cell Migration and Differentiation Assay for Cytotoxicity (NPC2-5) (AID 2284306);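 further: LDH release into supernatant measured by resorufin fluorescence marking membrane damage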
Procedure, shortened: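 Human fetal primary neural progenitor spheres (0.3 mm) plated on poly-D-lysine/laminin in N2 differentiation medium, exposed from day 0 at 37C. LDH-dependent resazurin-to-resorufin fluorescence in supernatant at 72 h; 7 concentrations, DMSO at most 0.1%.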

| Compound | outcome |
| --- | --- |
| O=S1(=O)OCC2C(CO1)C1(Cl)C(Cl)=C(Cl)C2(Cl)C1(Cl)Cl (configuration not stated) | inactive |
| CC(C)(C)c1ccccc1OP(=O)(Oc1ccccc1)Oc1ccccc1 | inactive |
| O=P(Oc1ccccc1)(Oc1ccccc1)Oc1ccccc1 | inactive |
| O=C(O)C(F)(OC(F)(F)C(F)(F)C(F)(F)F)C(F)(F)F (configuration not stated) | inactive |
| CCCCC(CC)COP(=O)(Oc1ccccc1)Oc1ccccc1 (configuration not stated) | inactive |
| CCOP(=S)(OCC)SCSCC | inactive |
| CCOc1ccc(C(C)(C)COCc2cccc(Oc3ccccc3)c2)cc1 | inactive |
| CO/N=C(/C(=O)OC)c1ccccc1COc1ccccc1C | inactive |

tested on: not listed separately; test: IUF_NPC2-5_cytotoxicity_120hr: Cytotoxicity Assessment at 120 hours in the Leibniz Research Institute for Environmental Medicine (IUF) Neural Progenitor Cell Migration and Differentiation Assay (NPC2-5) (AID 2284307);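 on AC50: LDH released into supernatant as membrane damage marker via resorufin fluorescence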
Procedure, shortened: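 Membrane-integrity loss is quantified by LDH in supernatant after five days of exposure of migrating, differentiating human fetal NPC spheres; seven serially diluted concentrations are tested with DMSO kept at or below 0.1%.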

| Compound | outcome | AC50 |
| --- | --- | --- |
| O=S1(=O)OCC2C(CO1)C1(Cl)C(Cl)=C(Cl)C2(Cl)C1(Cl)Cl (configuration not stated) | inactive |  |
| CC(C)(C)c1ccccc1OP(=O)(Oc1ccccc1)Oc1ccccc1 |  | 1.98 µM (active) |
| O=P(Oc1ccccc1)(Oc1ccccc1)Oc1ccccc1 | inactive |  |
| O=C(O)C(F)(OC(F)(F)C(F)(F)C(F)(F)F)C(F)(F)F (configuration not stated) | inactive |  |
| CCCCC(CC)COP(=O)(Oc1ccccc1)Oc1ccccc1 (configuration not stated) | inactive |  |
| CCOP(=S)(OCC)SCSCC | inactive |  |
| CCCCOCCOP(=O)(OCCOCCCC)OCCOCCCC | inactive |  |
| CCOc1ccc(C(C)(C)COCc2cccc(Oc3ccccc3)c2)cc1 | inactive |  |
| CO/N=C(/C(=O)OC)c1ccccc1COc1ccccc1C | inactive |  |

tested on: not listed separately; test: IUF_NPC2-5_cell_number_120hr: Cell Number Assessment at 120 hours in the Leibniz Research Institute for Environmental Medicine (IUF) Neural Progenitor Cell Migration and Differentiation Assay (NPC2-5) (AID 2284308; active means hit-call score of the fitted dose curve at least 0.9, where 1 is the maximum; inactive means score below 0.9;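 further: count of Hoechst-stained nuclei in migration zone around plated human neural progenitor spheres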)
Procedure, shortened: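 Seven-point serial dilutions plus solvent control were applied to plated 0.3 mm hNPC spheres at differentiation start, with medium half-replaced at day 3. Nuclei positive for Hoechst in the migration zone were enumerated at 120 h.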

| Compound | outcome | AC50 |
| --- | --- | --- |
| O=S1(=O)OCC2C(CO1)C1(Cl)C(Cl)=C(Cl)C2(Cl)C1(Cl)Cl (configuration not stated) | inactive |  |
| CC(C)(C)c1ccccc1OP(=O)(Oc1ccccc1)Oc1ccccc1 | inactive |  |
| O=P(Oc1ccccc1)(Oc1ccccc1)Oc1ccccc1 | inactive |  |
| O=C(O)C(F)(OC(F)(F)C(F)(F)C(F)(F)F)C(F)(F)F (configuration not stated) | inactive |  |
| CCCCC(CC)COP(=O)(Oc1ccccc1)Oc1ccccc1 (configuration not stated) | inactive |  |
| CCOP(=S)(OCC)SCSCC | inactive |  |
| CCCCOCCOP(=O)(OCCOCCCC)OCCOCCCC | inactive |  |
| CCOc1ccc(C(C)(C)COCc2cccc(Oc3ccccc3)c2)cc1 | inactive |  |
| CO/N=C(/C(=O)OC)c1ccccc1COc1ccccc1C |  | 19.7 µM (active) |

tested on: not listed separately; test: IUF_NPC2-5_viability_120hr: Viability Assessment at 120 hours in the Leibniz Research Institute for Environmental Medicine (IUF) Neural Progenitor Cell Migration and Differentiation Assay (NPC2-5) (AID 2284312; active means hit-call score of the fitted dose curve at least 0.9, where 1 is the maximum; inactive means score below 0.9)
Procedure, shortened: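 Human fetal neural progenitor spheres (0.3 mm) plated on poly-D-lysine/laminin in N2 differentiation medium, exposed 120 h with half-medium refresh at day 3. Viability by alamar blue resazurin fluorescence; 7 concentrations, DMSO max 0.1%.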

| Compound | outcome |
| --- | --- |
| O=S1(=O)OCC2C(CO1)C1(Cl)C(Cl)=C(Cl)C2(Cl)C1(Cl)Cl (configuration not stated) | inactive |
| CC(C)(C)c1ccccc1OP(=O)(Oc1ccccc1)Oc1ccccc1 | inactive |
| O=P(Oc1ccccc1)(Oc1ccccc1)Oc1ccccc1 | inactive |
| O=C(O)C(F)(OC(F)(F)C(F)(F)C(F)(F)F)C(F)(F)F (configuration not stated) | inactive |
| CCCCC(CC)COP(=O)(Oc1ccccc1)Oc1ccccc1 (configuration not stated) | inactive |
| CCOP(=S)(OCC)SCSCC | inactive |
| CCCCOCCOP(=O)(OCCOCCCC)OCCOCCCC | inactive |
| CCOc1ccc(C(C)(C)COCc2cccc(Oc3ccccc3)c2)cc1 | inactive |
| CO/N=C(/C(=O)OC)c1ccccc1COc1ccccc1C | inactive |

tested on: IYD (gene 389434); test: CCTE_GLTED_hIYD: CCTE's human Iodotyrosine Deiodinase (xIYD) Inhibition Assay, Great Lakes Toxicology and Ecology Division (GLTED) Lab (AID 2284317)
Description: CCTE_GLTED_hIYD is a cell-free, single-readout assay that uses human iodotyrosine deiodinase (hIYD) enzyme produced with baculovirus-insect cell system. The assay is based on iodide release measured by the Sandell-Kolthoff method and is run in 96-well plate format with assay plates run in triplicate (n=3) with measurements taken at 3 hours after chemical dosing. Platewise-normalization was used based on positive control (3-Nitro-L-tyrosine, MNT) and negative/solvent controls (DMSO, NaOH).CCTE_GLTED_hIYD is the assay component measured from the CCTE_GLTED_hIYD assay. It measures substrate involved in regulation of catalytic activity using spectrophotometry. The assay measures the deiodination activity of human IYD on the substrate monoiodotyrosine (MIT). After 3h incubation of substrate, enzyme, and test chemical, the components are applied to a 96-well Dowex column. Free iodide is not retained by the column and is separated from interfering assay components. The free iodide is measured by the Sandell-Kolthoff reaction in which the rate of reduction of cerium (Ce+4 to Ce+3) by arsenic (As+3 to As+5) is increased by the presence of iodide. This is observed as the loss of yellow color in the reaction and the quantified by the change in absorbance at 420 nm. The change in reaction rate is proportional to the amount of iodide present.Data from the assay component CCTE_GLTED_hIYD was analyzed at the assay endpoint CCTE_GLTED_hIYD in the positive analysis fitting direction relative to DMSO as the negative control and baseline of activity. […]
Human thyroxine binding globulin (TBG) assay, developed at Great Lakes Toxicology and Ecology Division (GLTED) within the EPA's Center for Computational Toxicology and Exposure (CCTE), is designed to test the chemicals' ability to displace T4 from the TBG protein. […] This work describes the utilization of ANSA fluorescence when bound to the protein to approximate binding affinity of chemicals through a reduction of fluorescence when ANSA is displaced. […]

| Compound | AC50 | outcome |
| --- | --- | --- |
| CCCCCCCc1ccc(O)cc1 | 52.4 µM (active) |  |
| O=c1ssc(Cl)c1Cl |  | inactive |
| CCCCc1ccc(O)cc1 |  | inactive |

— PubChem BioAssay (EPA / NIEHS)
